This passage reports outcome and AC50 results from PubChem BioAssay (EPA / NIEHS).

The source holds several records for some structures; these can differ, active in one and inactive in another. The source made the active and inactive calls. How the source made its calls: active means hit-call score of the fitted dose curve at least 0.9, where 1 is the maximum; inactive means score below 0.9.

CCAAT/enhancer-binding protein beta (Homo sapiens), sequence (P17676 whole entry, looked up): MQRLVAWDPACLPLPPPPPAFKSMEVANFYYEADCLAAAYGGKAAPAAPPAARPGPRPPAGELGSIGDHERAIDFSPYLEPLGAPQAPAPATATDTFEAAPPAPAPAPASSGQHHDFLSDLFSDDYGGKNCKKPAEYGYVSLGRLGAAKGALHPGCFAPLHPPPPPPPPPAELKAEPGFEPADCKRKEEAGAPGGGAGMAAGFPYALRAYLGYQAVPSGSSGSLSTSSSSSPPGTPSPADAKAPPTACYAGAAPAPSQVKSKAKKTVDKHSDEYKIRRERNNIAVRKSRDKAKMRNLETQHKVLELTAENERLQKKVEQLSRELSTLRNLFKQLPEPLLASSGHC

The target in this experiment is CCAAT/enhancer-binding protein beta (Homo sapiens) (UniProt P17676). The experiment is described as follows: ATG_C_EBP_CIS: Attagene CIS-FACTORIAL HepG2 Assay for human CCAAT/Enhancer Binding Protein (C/EBP) beta (AID 2282927). As to conditions: HepG2 Attagene cis-factorial transcription factor reporter; actives raise or lower the signal. The procedure:
ATG_CIS is a cell-based, multiplexed-readout assay that uses HepG2, a human liver cell line, with measurements taken at 24 hours after chemical dosing in a 24-well plate.ATG_C_EBP_CIS is one of 52 assay component(s) measured or calculated from the ATG_CIS assay. It is designed to make measurements of mRNA induction, a form of inducible reporter, as detected with fluorescence intensity signals by Reverse transcription polymerase chain reaction (RT-PCR) and Capillary electrophoresis technology.Data from the assay component ATG_C_EBP_CIS was analyzed into 1 assay endpoint. This assay endpoint, ATG_C_EBP_CIS, was analyzed with bidirectional fitting relative to DMSO as the negative control and baseline of activity. Using a type of inducible reporter, measures of mRNA for gain or loss-of-signal activity can be used to understand the reporter gene at the transcription factor-level as they relate to the gene CEBPB. Furthermore, this assay endpoint can be referred to as a primary readout, because this assay has produced multiple assay endpoints where this one serves a reporter gene function. To generalize the intended target to other relatable targets, this assay endpoint is annotated to the dna binding intended target family, where the subfamily is basic leucine zipper.
Human liver HepG2 cells are transiently transfected with multiple reporter transcription units (MRTUs) in 6-well plates using FuGene 6 reagent (Roche; 3 ml FuGene/1 mg DNA). The MRTU constructs are regulated by a cis-regulating element (promoter). […] A major difference between the CIS and TRANS system is that in CIS activities of endogenous TFs are measured, whereas the TRANS assay evaluates changes in activities of exogenous, chimeric NR-Gal4 proteins. […] At the end of 24 hour incubation, total RNA was isolated using TriZol reagent (Invitrogen). The isolated RNA is then reverse-transcribed using oligo(dT) primer and Mo-MLV reverse transcriptase (Invitrogen) with DNAse I (Ambion) treatment for 30 min. The one-tenth of the produced cDNA was amplified by PCR using Taq DNA polymerase (Invitrogen) and two reporter sequence-specific primers. The PCR products were fluorescently labeled by primer extension with 6-arboxyfluorescein (6-FAM) 5'-labeled reporter sequence-specific primer (2 min at 95 C, 20 s at 68 C and 10 min at 72 C) and these products were digested with 5U of HpaI (New England Biolabs) for 2h at 37 C. The fragments were purified using Qiaquick PCR columns (Qiagen), analyzed on an ABI 3130xL genetic analyzer (Applied Biosystems) with peak positions identified by using a set of X-rhodamine (ROX)-labeled MapMarker1000 molecular weight standards (BioVentures). The raw capillary electrophoresis data was processed using Attagraph software (Attagene).
As to `Clc1ccc(C(c2ccc(Cl)cc2)C(Cl)(Cl)Cl)cc1`, the outcome was inactive.

On to `CC(C)(C)OOC(C)(C)CCC(C)(C)OOC(C)(C)C`, for which the result was inactive.

With `O=C(O)C1C2CCC(O2)C1C(=O)O` (stereo not given), the outcome was inactive. Same read-out and setting: with `CNC(=O)Oc1cccc2c1OC(C)(C)C2` the entry was “inactive”; with `CCN(CC)N=O`, “inactive”. Regarding `CC(C)(OOC(C)(C)c1ccccc1)c1ccccc1`, the AC50 was 59.3 µM (active). `CS(=O)(=O)NC(=O)c1cc(Oc2ccc(C(F)(F)F)cc2Cl)ccc1[N+](=O)[O-]`: the outcome was inactive. Take `Clc1ccc(C(c2ccc(Cl)cc2)C(Cl)Cl)cc1`: the AC50 was 54.8 µM (active). Regarding `CCCCOC(=O)c1ccccc1C(=O)OCc1ccccc1`, the outcome was inactive. Consider `Nc1ccc(Cc2ccc(N)cc2)cc1`, for which the outcome was inactive. Same read-out and setting: under `c1ccc(N=Nc2ccccc2)cc1` stands “inactive”; under `CO[C@@H]1[C@H](OC(=O)NC(=O)CCl)CC[C@]2(CO2)[C@H]1[C@@]1(C)O[C@@H]1CC=C(C)C`, “inactive”. The same measure, in the same setting: under `Nc1ccc([N+](=O)[O-])cc1` stands “inactive”; under `OCCCBr`, “inactive”; under `O=Cc1ccco1`, “inactive”. As for `O=C(Nc1ccccc1)c1ccccc1I`, the outcome was inactive. The same measure, in the same setting: under `Cc1cccc(N)c1N` stands “inactive”; under `[As]#[In]`, “inactive”; under `OCCOCCO`, “inactive”. Same read-out and setting: with `CC(O)CCO` (stereo not given) the entry was “inactive”.

In the case of `c1ccc2c(c1)oc1ccccc12`, the result was inactive. For `Nc1ccc(Oc2ccc(N)cc2)cc1`, the outcome was inactive. The same measure, in the same setting: with `Oc1ccc2ccc3cccc4ccc1c2c34` the entry was “inactive”. For the compound `O=[N+]([O-])C(Br)(CO)CO`, the AC50 is 156 µM (active). `CN(C)[C@@H]1C(=O)C(C(N)=O)=C(O)[C@@]2(O)C(=O)C3=C(O)c4c(O)cccc4[C@@](C)(O)[C@H]3C[C@@H]12`: the outcome was inactive. Still for that read-out and setting: with `O=C(Oc1ccc(Br)cc1)N1CCN2CCC1CC2` the entry was “inactive”; with `CCNS(=O)(=O)C(F)(F)C(F)(F)C(F)(F)C(F)(F)C(F)(F)C(F)(F)C(F)(F)C(F)(F)F`, “inactive”; with `ClC1=C(Cl)[C@]2(Cl)[C@H]3[C@H]([C@@H]4C=C[C@H]3C4)[C@@]1(Cl)C2(Cl)Cl`, “inactive”.

Turning to `c1ccc(NNc2ccccc2)cc1`, the result was inactive. For `C[C@]12C=CC3=C4CCC(=O)C=C4CC[C@H]3[C@@H]1CC[C@@H]2O`, the result was inactive and the half-maximal activity concentration (AC50) was 18 µM (active). For the compound `C1=Cc2cccc3cccc1c23`, the outcome was inactive. With `CCOC(=O)[C@]1(c2ccccc2)Oc2ccccc2[C@@H]1N`, the AC50 was 33 µM (active). As to `CCOc1cccc(C2(N3CCN(c4ccccc4)CC3)CCC(C)CC2)c1` (stereo not given), the outcome was inactive. On the same count and under the same terms, under `Cc1ccc([N+](=O)[O-])cc1` stands “inactive”; under `CCC12COCN1COC2`, “inactive”; under `CC(C)(O)c1cnn2c(-c3ccc(F)c(-c4c(F)cccc4C#N)c3)cnc2n1`, “inactive”. For the compound `N#CC(Br)(Br)C(N)=O`, the outcome was inactive. On the same count and under the same terms, with `COC(=O)Nc1nc2ccccc2[nH]1` the entry was “inactive”.

With `[O-][Cl+]O`, the outcome was inactive.

For orientation: AC50 means the midpoint of the concentration-response curve, whichever way the signal moves.
